Measurements as given in paper PMC7819943, “Rice protein-binding microarrays: a tool to detect cis-acting elements near promoter regions in rice”.
The full ranking holds about 35,000 sequences; the median of “fluorescence intensity (a.u.)” is about 10,000, and the highest 2% start at about 52,000. Shown is part of a subset that was picked to be rich in the highest values.

Target: T1, OsWOX13 (Oryza sativa, UniProt Q5QMM3 1-267)
T1 sequence: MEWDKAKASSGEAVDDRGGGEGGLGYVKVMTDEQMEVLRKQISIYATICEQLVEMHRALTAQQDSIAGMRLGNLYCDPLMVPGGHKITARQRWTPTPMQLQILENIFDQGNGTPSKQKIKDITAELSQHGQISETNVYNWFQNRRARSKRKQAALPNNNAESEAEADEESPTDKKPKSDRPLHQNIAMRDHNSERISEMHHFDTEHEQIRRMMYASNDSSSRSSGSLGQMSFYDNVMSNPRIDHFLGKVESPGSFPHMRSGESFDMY
Experiment: protein-binding microarray (RPBM); PBS, 2% BSA, 51.3 ng/ul salmon testes DNA, 50 uM zinc acetate, 200 nM TF, 25 C, 1 h; high values mean tight binding
Conditions: protein: recombinant; tags: N-terminal polyhistidine and DsRed monomer fusion (pET32a); label: CyDye5-dUTP incorporated in the synthesized complementary strand; 3' TTTTT single-stranded linker to array surface; dsDNA, one strand shown
Summary of the method: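 For the binding signal, per-feature fluorescence intensity was read in arbitrary units on an Axon 4000B scanner. Before scanning, a 2% BSA-blocked custom Agilent array made double-stranded with Cy5-dUTP was washed after 1 h at 25 °C with 200 nM protein and 50 µM zinc acetate. The proteins were Ni–NTA-purified transcription factors with N-terminal polyhistidine and DsRed fusions, expressed in E. coli BL21-CodonPlus.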

| Sequence | binding signal |
| --- | --- |
| GATAAATTAATAAAATTATCAAAATTTTATGATTGGTTTACGGAGTCACCTAGTGCAG | 54900 fluorescence intensity (a.u.) |
| ATATTTTAAATAGTACTAAATTATTCTATAAATTTGGTCACGGAGTCACCTAGTGCAG | 4350 fluorescence intensity (a.u.) |
| TTGACAGTTAATCCTAGGTCTATCTATCGCACTGAGTTTGCGGAGTCACCTAGTGCAG | 12400 fluorescence intensity (a.u.) |
| CATTTGATTTTCGGTCTGATTTTGTTATTTCACTGGCAATCGGAGTCACCTAGTGCAG | 24300 fluorescence intensity (a.u.) |
| ATATATATAATTAGGATTGTTATATGCATAGGTTTGCATTCGGAGTCACCTAGTGCAG | 18400 fluorescence intensity (a.u.) |
| ATTGATTATTATTTTAAAATAAAATGGCGTGTTAGGTTTTCGGAGTCACCTAGTGCAG | 47300 fluorescence intensity (a.u.) |
| TAAATTGATCAAATTGCCATTTGGAGTGCAGTGACGGGCTCGGAGTCACCTAGTGCAG | 54900 fluorescence intensity (a.u.) |
| ATTTTGGTTGATTTGTAAACAGAGGGATTAATTTGTGCATCGGAGTCACCTAGTGCAG | 15400 fluorescence intensity (a.u.) |
| CTATTGATTTCTGCTGCTACTTTTCTATACTGTATTTTGTCGGAGTCACCTAGTGCAG | 15500 fluorescence intensity (a.u.) |
| ATAATTGATTCAACCTCGTTCTTAATTTGATACATCCTTCCGGAGTCACCTAGTGCAG | 32300 fluorescence intensity (a.u.) |
| GCCTAATTACGCCATGATTTGATAATGTGGTGCTACAGTACGGAGTCACCTAGTGCAG | 41800 fluorescence intensity (a.u.) |
| TACATGATGGGAAAATAGACTTTTGCAGCAGAGATTGAATCGGAGTCACCTAGTGCAG | 10200 fluorescence intensity (a.u.) |
| TGGTTAATTTAGCTTCTCCCCTTTCTCGTGTCCTTAGATTCGGAGTCACCTAGTGCAG | 10200 fluorescence intensity (a.u.) |
| TTCGAAAATTACCTGTAACCTTCCATCCATCACACACACACGGAGTCACCTAGTGCAG | 3500 fluorescence intensity (a.u.) |
| GATATAATTGGTATTATTACTAGGTTGGTGTGATATCCTACGGAGTCACCTAGTGCAG | 27400 fluorescence intensity (a.u.) |
| TCTGACCATTATTAATTTCTAGCAACTAGCAATTTTGTGCCGGAGTCACCTAGTGCAG | 6120 fluorescence intensity (a.u.) |
| CTCAAGCTTAATTAAGCTCGTAATCTCATATAACCTCTTTCGGAGTCACCTAGTGCAG | 57900 fluorescence intensity (a.u.) |
| AGTAATTGATTGGCCGGATGCTACCGGTAGTTACTGACTACGGAGTCACCTAGTGCAG | 60500 fluorescence intensity (a.u.) |
| GGCAAATTAACCAAGTTAGCTGCAGCTGCAGCTGGGATGGCGGAGTCACCTAGTGCAG | 9780 fluorescence intensity (a.u.) |
| GCTCGATTGCCTTTTCATCATTCACATTGTTCTTCTTCTTCGGAGTCACCTAGTGCAG | 11600 fluorescence intensity (a.u.) |
| ATTAATTGATGCTTTGCTTGATTACTTGAGTCAGATCCAGCGGAGTCACCTAGTGCAG | 63200 fluorescence intensity (a.u.) |

| Sequence | binding signal |
| --- | --- |
| GACAAGATCAGTCCTAATTATATATATGTTTTACCTTCTACGGAGTCACCTAGTGCAG | 4490 fluorescence intensity (a.u.) |
| TGTGAAAATGGATAATTAAGGGATCCCAAAGACCCATAAGCGGAGTCACCTAGTGCAG | 10800 fluorescence intensity (a.u.) |
| CAGATATAAATTGAGCGACTTCCAGAGTGATCAGCACTACCGGAGTCACCTAGTGCAG | 7440 fluorescence intensity (a.u.) |
| CCAAATTTGATTGGCATCTCAAAACTGTCGTATAATTGGGCGGAGTCACCTAGTGCAG | 65500 fluorescence intensity (a.u.) |
| TAATCGTATTAATTGATCAACAGGCTAGGCCAGCCAAACACGGAGTCACCTAGTGCAG | 13200 fluorescence intensity (a.u.) |
| TGCTGATTGGTATGCATAGAGTATGTATGGAAACCTTGTGCGGAGTCACCTAGTGCAG | 56600 fluorescence intensity (a.u.) |
| GTTTGATGAGTCCGGAATAGCATATAGCACATGGAATTGGCGGAGTCACCTAGTGCAG | 3510 fluorescence intensity (a.u.) |
| CTTAAAACAAATGATTGTTTACGTTCCGTCAATCATGCCCCGGAGTCACCTAGTGCAG | 21200 fluorescence intensity (a.u.) |
| GCTGACTGGATAAAATCTGATAAGCGTGAAGATGACCTTTCGGAGTCACCTAGTGCAG | 21400 fluorescence intensity (a.u.) |
| TGCTAGTTAATATAATCTACTAATTAAAATAGTCGATTGACGGAGTCACCTAGTGCAG | 6000 fluorescence intensity (a.u.) |
| CCAAATCAATCAAATCGCATTCCACCAATTCTCCACTCTCCGGAGTCACCTAGTGCAG | 27300 fluorescence intensity (a.u.) |
| TTTTGTGATAGATTTTATATTAAATATATAGTTTTGTTTTCGGAGTCACCTAGTGCAG | 23400 fluorescence intensity (a.u.) |
| TGATTAACAGCAACCATAGACGGGACAGGCCAGCCCACCACGGAGTCACCTAGTGCAG | 3260 fluorescence intensity (a.u.) |
| CCCAAACGCCCTGAAATCAAATTGAATATTCCAATTTGCACGGAGTCACCTAGTGCAG | 4630 fluorescence intensity (a.u.) |
| GTCCTATTTGACGCTTTGATTAGACAACGCTTTGTCAATTCGGAGTCACCTAGTGCAG | 12900 fluorescence intensity (a.u.) |
| TTAAATTTAAATTTGAGATTGATTTTGAGATATTTTCAACCGGAGTCACCTAGTGCAG | 38200 fluorescence intensity (a.u.) |
| CCTAATTGCGTCATGATTTGACAATGTAGTGCTACAGTAACGGAGTCACCTAGTGCAG | 50800 fluorescence intensity (a.u.) |
| GCGCTGATACTTGTAATCAATCAACTCATCAGCATGGTCTCGGAGTCACCTAGTGCAG | 26100 fluorescence intensity (a.u.) |
| TTGTTTGATTTGTTAGGGGTGGTAAGAGCAGCCTTGTATTCGGAGTCACCTAGTGCAG | 21000 fluorescence intensity (a.u.) |
| AGTGATTAGATTAGTGAACTGATTAACATTTCTTGTGTTCCGGAGTCACCTAGTGCAG | 64700 fluorescence intensity (a.u.) |
| TCCAGTCCAATCAGCCCACCATAATTTGGGCCGGAATAAGCGGAGTCACCTAGTGCAG | 17600 fluorescence intensity (a.u.) |
